Measured values from PubChem BioAssay (EPA / NIEHS).
Results filed as inconclusive are left out. The source made the active and inactive calls. The calls were made as follows: active = hit-call score of the fitted dose curve at least 0.9, where 1 is the maximum; inconclusive = response in the unintended direction; inactive = score below 0.9.

Each compound was assayed on xenobiotic metabolism (CYP1A2), CYP1A2 (gene 1544) (assay: CLD_CYP1A2_48hr: CellzDirect (CLD) Gene Expression Assay for xenobiotic metabolism (CYP1A2) at 48 hours (AID 2283703)).
Method: CLD_48hr is a cell-based, multiplexed-readout assay that uses hepatocyte, a human liver primary cell, with measurements taken at 48 hours after chemical dosing in a 96-well plate.CLD_CYP1A2_48hr is one of 16 assay component(s) measured or calculated from the CLD_48hr assay. It is designed to make measurements of mRNA induction, a form of inducible reporter, as detected with chemiluminescence signals by Quantitative Nuclease Protection Assay (qNPA) technology.Data from the assay component CLD_CYP1A2_48hr was analyzed at the endpoint, CLD_CYP1A2_48hr, in the positive analysis fitting direction relative to DMSO as the negative control and baseline of activity. Using a type of inducible reporter, gain-of-signal activity can be used to understand changes in the reporter gene as they relate to the gene CYP1A2. Furthermore, this assay endpoint can be referred to as a primary readout. To generalize the intended target to other relatable targets, this assay endpoint is annotated to the cyp intended target family, where subfamily is xenobiotic metabolism.
Human hepatocyte cultures were treated daily for two consecutive days with fresh dosing solutions containing appropriate concentrations of the 320 ToxCast chemicals (chemical identities were blinded to CellzDirect and other ToxCast collaborators), vehicle control (0.2% DMSO), and positive control inducers as summarized in Table 1. Due to the large number of treatment groups and chemicals examined, the ToxCast chemicals were divided into two groups (spanning two independent cultures of hepatocytes from separate donor preparations (Hu778: ToxCast plates 1 and 2; Hu776: ToxCast plates 3 and 4). Each preparation of human hepatocyte cultures was treated with respective vehicle control, medium only control, set of six positive controls/reference chemicals for the five hepatic receptor pathways, and a subset of eight of the ToxCast chemicals (indoxacarb, pyrithiobac-sodium, norflurazon, cyhalofop-butyl, methomyl, thiram, acetochlor, and propiconazole). These replicate data, coupled with internal replicates designed within the blinded ToxCast chemical library, provided additional data to evaluate interindividual differences between hepatocyte preparations and their potential impact on chemical profiles.Cell morphology and integrity were evaluated using phase-contrast microscopy as an indicator of hepatocyte cell health (Tyson & Green, 1987). Cultures for each treatment group (i.e., media, vehicle [0.2% DMSO], positive control inducers [multiple concentrations], and the ToxCast chemicals [multiple concentrations]) were observed and cell morphology was assessed relative to vehicle control cultures at each harvest time point (0, 6, 24, or 48 h). […] Images were evaluated at the conclusion of the study to assess changes in cell integrity and account for the effects of chemical exposure on uncharacteristic changes in concentration-dependent gene expression profiles. The results from these determinations of apparent cytotoxicity were annotated (yes/no) alongside the corresponding qNPA data for reference.At the conclusion of each treatment period, hepatocyte cultures (96-well) were washed with 1 volume of HBSS, lysed by addition of 25 ul ArrayPlate lysis buffer (HTG, Tucson, AZ), and 70 ul/well of Denaturation Oil, denatured by incubation at 95C for 10 min, and frozen at approximately -70C until analysis by nuclease protection assay (qNPA) (Roberts et al., 2007). For qNPA analysis, cell lysates were thawed at 50C for approximately 30 min, qNPA probes were added, and samples were incubated at 95C for 10 min to begin the detection process by denaturing the target RNA, dissociating the duplexes and secondary structure hybridization. At the conclusion of the hybridization period, S1 nuclease reagent was added to each sample to digest all nonprotected nucleotides at 50C for 60-90 min. […]

| SMILES | outcome | AC50 |
| --- | --- | --- |
| O=C(NC(=O)c1c(F)cccc1F)Nc1ccc(OC(F)(F)C(F)OC(F)(F)F)c(Cl)c1 (stereo not given) | inactive | – |
| Oc1cc(Cl)ccc1Oc1ccc(Cl)cc1Cl | inactive | – |
| [2H]C1([2H])[n+]2ccccc2-c2cccc[n+]2C1([2H])[2H] | inactive | – |
| COP(=S)(OC)Oc1ccc([N+](=O)[O-])cc1 | – | 5.33 µM (active) |
| COP(=O)(OC)OC=C(Cl)Cl | inactive | – |
| Clc1ccccc1-c1nnc(-c2ccccc2Cl)nn1 | – | 20 µM (active) |
| CCOc1nc(NC)nc(NC(=O)NS(=O)(=O)c2ccccc2C(=O)OC)n1 | – | 14.3 µM (active) |
| CCC(C)Nc1c([N+](=O)[O-])cc(C(C)(C)C)cc1[N+](=O)[O-] (stereo not given) | – | 5.38 µM (active) |
| O=C(O)CCCOc1ccc(Cl)cc1Cl | inactive | – |
| CC(C)(C)C(O)C(Oc1ccc(Cl)cc1)n1cncn1 (stereo not given) | – | 5.29 µM (active) |
| CC(C)N(C(=O)COc1nnc(C(F)(F)F)s1)c1ccc(F)cc1 | inactive | – |
| CNC(=O)Oc1ccccc1OC(C)C | inactive | – |
| CN1CSC(=S)N(C)C1 | inactive | – |
| CNC(=O)CSP(=S)(OC)OC | inactive | – |
| CCCN(CCOc1c(Cl)cc(Cl)cc1Cl)C(=O)n1ccnc1 | – | 0.178 µM (active) |
| CC1(c2ccc(Oc3ccccc3)cc2)OC(=O)N(Nc2ccccc2)C1=O (stereo not given) | – | 0.661 µM (active) |
| C#CCN1C(=O)COc2cc(F)c(N3C(=O)C4=C(CCCC4)C3=O)cc21 | inactive | – |
| O=C(O)C(F)(F)C(F)(F)C(F)(F)C(F)(F)C(F)(F)C(F)(F)C(F)(F)F | inactive | – |
| O=S(=O)(O)C(F)(F)C(F)(F)C(F)(F)C(F)(F)C(F)(F)C(F)(F)C(F)(F)C(F)(F)F | inactive | – |
| O=C(Nc1ccccc1)Nc1cnns1 | – | 3.38 µM (active) |

| SMILES | outcome | AC50 |
| --- | --- | --- |
| CC1(C)C(C=C(Cl)Cl)C1C(=O)OC(C#N)c1ccc(F)c(Oc2ccccc2)c1 (stereo not given) | inactive | – |
| COP(=S)(OC)Oc1ccc(SC)c(C)c1 | – | 6.69 µM (active) |
| N#Cc1c(Cl)c(Cl)c(Cl)c(C#N)c1Cl | inactive | – |
| CC(C)OC(=O)Nc1cccc(Cl)c1 | – | 2.46 µM (active) |
| COc1cc(OC)nc(NC(=O)NS(=O)(=O)c2cc(NC=O)ccc2C(=O)N(C)C)n1 | inactive | – |
| COC(=O)c1ccccc1CS(=O)(=O)NC(=O)Nc1nc(OC)cc(OC)n1 | inactive | – |
| CCc1ccc(C(=O)NN(C(=O)c2cc(C)cc(C)c2)C(C)(C)C)cc1 | – | 5.55 µM (active) |
| O=C(O)COc1ccc(Cl)cc1Cl | inactive | – |
| CC(C)(C)C(O)/C(=C\c1ccc(Cl)cc1Cl)n1cncn1 (stereo not given) | – | 3.7 µM (active) |
| CCCN(CCC)c1c([N+](=O)[O-])cc(C(F)(F)F)cc1[N+](=O)[O-] | – | 9.22 µM (active) |
| CCC(C)(C)C(=O)OC1=C(c2ccc(Cl)cc2Cl)C(=O)OC12CCCCC2 | – | 20 µM (active) |
| OCCOc1ccccc1 | inactive | – |
| COC(=O)c1ccccc1S(=O)(=O)NC(=O)Nc1nc(C)nc(OC)n1 | inactive | – |
| CCOCN(C(=O)CCl)c1c(C)cccc1CC | inactive | – |
| C[C@H]1[C@H](c2ccc(Cl)cc2)SC(=O)N1C(=O)NC1CCCCC1 | – | 5.38 µM (active) |
| COc1nn(CSP(=S)(OC)OC)c(=O)s1 | – | 3.97 µM (active) |
| CCN(CC)C(=O)SCc1ccc(Cl)cc1 | inactive | – |
| Cc1cc(C)nc(NC(=O)NS(=O)(=O)c2ccccc2C(=O)OC2COC2)n1 | inactive | – |
| CCOC1Oc2ccc(OS(C)(=O)=O)cc2C1(C)C (stereo not given) | inactive | – |
| CCS(=O)(=O)c1cccnc1S(=O)(=O)NC(=O)Nc1nc(OC)cc(OC)n1 | inactive | – |
